About 760 (36%) of roughly 2,100 compounds were called active.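 Rule for the calls: active = thallium-flux fluorescence traces judged by eye to show enhanced or reduced glutamate response, manual score 1 or -1, so both directions (some results past the limit were not filed as active); inactive = the rest, including fluorescent or raised-baseline compounds.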 A selection follows.

From PubChem BioAssay AID623868 (Vanderbilt High Throughput Screening Facility, 2012) come the findings set out here.

The assay in a line: non-GIRK thallium flux modulation in mGlu8 cells, confirmation, counter-screen for GIRK activator project, cell-based, HEK-293 rmGlu8, no GIRK (AID 623868).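 Note: extra codes mark interference with 3 for fluorescent and 4 for baseline rise.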 To be noted: thallium flux fluorescence, at 10 µM, actives lie on both sides, codes: 1 enhancer, -1 blocker, 0 none, thallium stimulus containing EC20 glutamate.
`CCCN(CC1CC1)C(=S)Nc1ccc(Oc2ccccc2)cc1`: the manual score is 0 (inactive).

Turning to `CN1C(=O)NC(c2ccccc2)C2=C1CN(Cc1ccccc1)C2=O` (stereo not drawn), the manual score was 0 (inactive).

As for `Cc1cc(C(=O)CSc2nnc(-c3ccncc3)n2-c2ccccc2)c(C)n1C`, the manual score is 0 (inactive).

For `Cc1nc(NCCc2ccc(S(N)(=O)=O)cc2)c2c(C)c(C)sc2n1`, the manual score was 1 (active).

For the molecule `Cc1cc(C)c2nc(SC(C)C(=O)NCC(=O)Nc3ccc(F)c(F)c3F)cc(C)c2c1` (stereo not drawn), the manual score is 1 (active).

For `O=C(C1CCN(S(=O)(=O)c2cccc3cccnc23)CC1)N1CC=C(c2ccccc2)CC1`, the manual score was -1 (active).

As for `COc1cccc(NC(=O)Nc2cccs2)c1`, the manual score was 0 (inactive).

Turning to `CCN(C(=O)c1cc(Cl)ccc1OC)C1CCCCC1`, the manual score is 0 (inactive).

On to `COc1cccc(NC(=O)Cn2nnc(C(=O)Nc3ccccc3)c2N)c1`, for which the manual score was 0 (inactive).

Turning to `CCC1Oc2ccc(C)cc2N(CC(=O)N(Cc2ccc(C)o2)C2CCCC2)C1=O` (stereo not drawn), the manual score was 0 (inactive).

Take `CCOC(=O)c1c(-c2ccc(C)o2)csc1NC(=S)NC(=O)N(C)C`: the manual score was 1 (active).

As for `Cc1c(C#N)c2ccccc2n1CC(=O)O`, the manual score was 0 (inactive).

With `Cc1ccc(Cn2c(SCC(=O)N3CC(=O)Nc4ccccc43)nc3ccccc3c2=O)cc1`, the manual score was 1 (active).

With `O=C(Nc1ccc(Br)cc1)C1CCC(=O)N1Cc1ccccc1Cl` (stereo not drawn), the manual score was 0 (inactive).

`O=C(Nc1nnc(-c2ccc(Cl)cc2)o1)c1ccccc1Br`: the manual score was 1 (active).

As to `O=C(NC(=S)N1CCN(c2ccc(Cl)cc2[N+](=O)[O-])CC1)c1cccs1`, the manual score was 1 (active).

On to `COc1ccc(NC(=O)NC(C)c2ccncc2)cc1OC` (stereo not drawn), for which the manual score was 0 (inactive).

In the case of `COc1ccc2c(-c3ccccc3)cc(SCC(=O)N(C)C3CCS(=O)(=O)C3)nc2c1` (stereo not drawn), the manual score was 1 (active).

Turning to `CC1(c2ccccc2)CC(C)(C)N2C(=O)/C(=C3\SC(=S)NC3=O)c3cccc1c32` (stereo not drawn), the manual score is 1 (active).

With `CCn1c(=NC(=O)CSC(C)=O)sc2ccccc21`, the manual score was 1 (active).

Regarding `O=C(c1ccc(COc2c(F)c(F)c(F)c(F)c2F)o1)N1CCN(Cc2ccc3c(c2)OCO3)CC1`, the manual score is 0 (inactive).

With `CC(C)c1nc(N2CCN(C(=O)c3ccccc3)CC2)c(C#N)c2c1COC(C)(C)C2`, the manual score was 0 (inactive).

As to `CN(C)S(=O)(=O)c1cc(NC(=O)COC(=O)c2ccc3c(c2)OCO3)ccc1Cl`, the manual score was 0 (inactive).

Turning to `CN(C)CCCOc1nc2c(c(=O)n(C)c(=O)n2C)n1C`, the manual score is 1.5 (inactive).

For `CC(=O)c1sc(NC(=O)c2cc(-c3ccccc3)nn2-c2ccccc2)nc1C`, the manual score was 0 (inactive).

In the case of `CC(C)Cn1cnc2c(c(-c3ccccc3)c(-c3ccccc3)n2Cc2ccco2)c1=N`, the manual score was 0 (inactive).

For the molecule `NS(=O)(=O)c1ccc(NC(=O)C2COc3ccccc3O2)cc1` (stereo not drawn), the manual score is 0 (inactive).

With `N#Cc1c(N2CCN(C(=O)c3ccccc3)CC2)nc(-c2ccccc2)c2c1CCCC2`, the manual score was 0 (inactive).

For `Nc1nc2n(n1)C(c1cccs1)CC(c1ccc(F)cc1)N2` (stereo not drawn), the manual score was 0 (inactive).

Consider `Oc1[nH]c2c(Cl)cc(Cl)cc2c1N=NC(=S)NCC1CCCO1` (stereo not drawn), for which the manual score is 1 (active).

In the case of `O=c1[nH]c2ccccc2n1CCC1CCCCC1`, the manual score was 0 (inactive).

`CCOc1ccccc1NC(=O)CSc1nnc(-c2ccco2)n1Cc1ccco1`: the manual score is -1 (active).

With `COCC(C)OC(=O)c1c(N)n(CC(C)C)c2nc3ccccc3nc12` (stereo not drawn), the manual score is 0 (inactive).

Take `CCOC(=O)C(C(=O)OCC)c1cc(Br)c2noc3c2c1C(=O)c1ccccc1-3`: the manual score was 3 (inactive).

Take `O=[n+]1cc(-c2ccccc2)n([O-])c2c1CCC2`: the manual score was 0 (inactive).

As for `CCCCn1c(-c2csc3c2CCCC3)n[nH]c1=S`, the manual score was 0 (inactive).

On to `CCOC(=O)CN(C(=O)CSc1nnc(Cc2ccccc2)n1-c1ccc(C)cc1)c1ccccc1`, for which the manual score is 0 (inactive).

Turning to `Oc1oc(-c2cccc3ccccc23)nc1/C=N/c1nccs1`, the manual score is 1 (active).

For the molecule `CCn1c(-c2cc3ccccc3cc2O)n[nH]c1=S`, the manual score is 0 (inactive).

`C=CCN(CC=C)C(=S)NC(=O)c1ccc([N+](=O)[O-])cc1`: the manual score is 1 (active).

Take `CC(Nc1nc(N2CCCC2)nc2ccccc12)c1ccccc1` (stereo not drawn): the manual score is 0 (inactive).

On to `Clc1ccccc1-c1nnc2sc(-c3ccc4c(c3)OCO4)nn12`, for which the manual score is 0 (inactive).

As for `CC1(C)Cc2c(ccc3ccccc23)-c2nnc(-c3cccnc3)n21`, the manual score is 0 (inactive).

For the molecule `COc1ccc(OC)c(NC(=O)C2CC(=O)N(c3ccc(Br)cc3)C2)c1` (stereo not drawn), the manual score was 0 (inactive).

As to `Cc1ccc(Cn2c(SCC(=O)NCC3CCCO3)nc3c(sc4ccccc43)c2=O)cc1` (stereo not drawn), the manual score was 0 (inactive).

`CC(C)(C)C(=O)/C=c1\[nH]c(=O)/c(=C\c2ccc(F)cc2)s1`: the manual score was 0.5 (inactive).

In the case of `Oc1c(Cl)cc(Cl)c2c1NCCC2`, the manual score was 0 (inactive).

`O=C(Nc1nnc(-c2ccccc2Cl)o1)c1ccc(S(=O)(=O)N2CCCCCC2)cc1`: the manual score is 1 (active).

In the case of `COC(=O)C1=C(C)NC(=O)/C1=C\c1ccco1`, the manual score is 0 (inactive).

Turning to `Clc1ccc(Cl)c(OCc2cc(-c3ccccc3Cl)on2)c1`, the manual score is 0 (inactive).

`COc1ccc(-c2c(S(=O)(=O)c3ccccc3)cnn2-c2ccccc2)cc1`: the manual score is 0 (inactive).

As for `COc1cc(-c2nnc(CSc3nc4ccccc4s3)o2)cc(OC)c1OC`, the manual score is 0 (inactive).

For `O=c1[nH]c(CS(=O)(=O)c2ccccc2)nc2ccccc12`, the manual score was 0 (inactive).

As for `Cc1cc(C)c2oc(-c3ccc(C)c(NC(=S)NC(=O)c4cccs4)c3)nc2c1`, the manual score is 1 (active).

Take `CCCCN(CCCC)C(=O)CSc1nnc2n(C)c(=O)c3c4c(sc3n12)CCCC4`: the manual score was -1 (active).

`COc1ccc(CC(=O)Nc2cc(=O)n(C)c(=O)n2C)cc1`: the manual score is 0 (inactive).

Turning to `O=C(Nn1c(C2CCCCC2)nc2ccccc2c1=O)c1ccc([N+](=O)[O-])cc1Cl`, the manual score is 0 (inactive).

In the case of `CCOc1ccc(-c2nc(-c3ccc(OC)cc3)no2)cc1OCC`, the manual score is 0 (inactive).

For `Cc1ccc(OCC(O)Cn2c(=N)n(CCN3CCCCC3)c3ccccc32)cc1` (stereo not drawn), the manual score is 0 (inactive).

`Cc1ccccc1OCC(=O)Nc1ccccc1N1CCOCC1`: the manual score is -0.5 (inactive).

In the case of `COc1ccc(C(=O)NC(=S)NCCO)cc1Br`, the manual score was 1 (active).

With `O=C(Nc1ccc2[nH]c(=S)sc2c1)c1ccccc1`, the manual score was 1 (active).

Turning to `Cc1cc(C)c2nc(SCC(=O)NCCC3=CCCCC3)cc(C)c2c1`, the manual score was 1 (active).

As to `CCN=c1scc(-c2ccco2)n1/N=C/c1ccc(O)cc1`, the manual score was 0 (inactive).

Take `COC(=O)c1sccc1NC(=O)CSc1ccccc1NS(=O)(=O)c1cc(Cl)ccc1Cl`: the manual score was 1 (active).

`CC(=O)Nc1nnc(C)s1`: the manual score is 0 (inactive).

Regarding `CCN(C#N)c1nc(NC(C)C)nc(NC(C)C)n1`, the manual score is 0 (inactive).

For the molecule `COc1cc(OC)cc(-c2nnc(Nc3nc4c(F)cccc4s3)o2)c1`, the manual score is 1 (active).

Take `CCOc1ccc(-n2c(SCc3nc(-c4cccs4)no3)nnc2-c2ccncc2)cc1`: the manual score is 0 (inactive).

In the case of `CCNC(=S)N/N=C1\CCCCc2ccccc21`, the manual score was 0.5 (inactive).

`COc1ccc(C)cc1NC(=O)C(=O)NNC(=O)c1ccco1`: the manual score is 1 (active).

As to `O=C(Nc1nnc(-c2cccs2)o1)c1cccc(Oc2ccccc2)c1`, the manual score is 1 (active).

Regarding `CSc1ccccc1C(=O)Nc1cccc(C(C)=O)c1`, the manual score was 0 (inactive).

For `CCc1c(C)c(C#N)c2nc3ccccc3n2c1NCc1ccco1`, the manual score is -1 (active).

Turning to `COc1ccccc1OCC(O)Cn1c(=N)n(Cc2ccccc2)c2ccccc21` (stereo not drawn), the manual score was 0 (inactive).

`CC1CC(C)CN(C(=S)Nc2ccc(SC(F)F)cc2)C1` (stereo not drawn): the manual score was 0 (inactive).

Regarding `Fc1ccc(/C=N/NC(=S)Nc2ccc(Cl)cc2)cc1F`, the manual score was 1 (active).

For `C=CCn1c(=O)c2c(C)c(C)sc2n2c(Nc3ccc(OC)cc3)nnc12`, the manual score is -1 (active).

As for `C/C(=N\NC(=S)NC(C)C)c1ccc(Cl)s1`, the manual score is 1 (active).

With `COc1ccc(/C=C2\SC(=O)NC2=S)cc1OC`, the manual score is 1 (active).

For `CN(CC(=O)Nn1cnnc1)S(=O)(=O)c1ccc(Br)cc1`, the manual score was 0 (inactive).

Take `CCN1CCCC1CNC(=O)CSCc1nc(-c2ccccc2C)oc1C` (stereo not drawn): the manual score is 0 (inactive).

Regarding `CC1(C)CC(=O)C2=C(C1)N(c1ccccc1)C(N)=C(C#N)C2c1ccsc1` (stereo not drawn), the manual score was -1 (active).

As for `CC(c1ccc(F)cc1)n1c(-c2ccc3ccccc3n2)n[nH]c1=S` (stereo not drawn), the manual score was 1 (active).

With `CCOC(=O)c1ccc(NC(=O)N2CCN(Cc3cccc(F)c3)CC2)cc1`, the manual score was 0 (inactive).

As to `CCc1cc(C(N)=O)c(NC(=O)c2ccc(OC)cc2)s1`, the manual score is 0 (inactive).

`O=C(N/N=C1\CCCc2ccccc21)c1ccc([N+](=O)[O-])cc1`: the manual score is 1 (active).

As for `Fc1ccc(-c2nnc3ccc(N4CCc5ccccc5C4)nn23)cc1`, the manual score is 0 (inactive).

For the molecule `Cc1cc(C)n(CC(=O)O)n1`, the manual score is 0 (inactive).

In the case of `NC(=O)c1noc(C(=O)N(CC(=O)NC2CCCC2)Cc2ccc3c(c2)OCO3)c1N`, the manual score is 0 (inactive).

Take `CCCCOc1ccc(C(=O)OC2CC(C)N(C)CC2C)cc1` (stereo not drawn): the manual score is 0 (inactive).

As for `N=c1c2c(ncn1CCN1CCOCC1)Oc1ccc3ccccc3c1C2c1ccccc1` (stereo not drawn), the manual score is 0 (inactive).

Consider `c1csc(CCNc2ncnc3sc4c(c23)CCC4)c1`, for which the manual score was -1 (active).

As for `CCOC(=O)CSc1nc2ccc(Nc3nc(N4CCOCC4)nc(N4CCOCC4)n3)cc2s1`, the manual score was 0 (inactive).

Take `O=C(CSc1cccc2cccc(Cl)c12)NCc1cccs1`: the manual score is 0 (inactive).

Take `CNC(=S)N/N=C1\C(=O)c2cccc3cccc1c23`: the manual score is 1 (active).

For the molecule `Fc1ccc2nc(Nc3nc4c(F)cc(F)cc4s3)sc2c1`, the manual score is 1 (active).

In the case of `CC1CCN(C(=S)NC(=O)c2ccccc2)CC1`, the manual score is 0.5 (inactive).

`CCn1c(-c2cc(-c3cccc(OC)c3)nc3ccccc23)n[nH]c1=S`: the manual score was 0.5 (inactive).

`O=S(=O)(Nc1ccccc1N1CCCCC1)c1ccc(Cl)s1`: the manual score was 1 (active).

In the case of `O=C(NC(=S)N1CCN(c2ccc(C(F)(F)F)cc2[N+](=O)[O-])CC1)c1cccs1`, the manual score was 1 (active).

Consider `CC(C)CN1C(=O)/C(=C/c2cccs2)NC1=S`, for which the manual score is 1 (active).

On to `O=c1c(O)c(-c2cccs2)oc2ccc(Cl)cc12`, for which the manual score was 3 (inactive).

Turning to `CCN(CC)CC(O)COCCC12CC3CC(CC(C3)C1)C2` (stereo not drawn), the manual score was 0 (inactive).

With `Cc1ccc(NC(=O)c2cc(NC(=O)CCC(=O)O)ccc2N2CCCCC2)cc1`, the manual score was 0 (inactive).

On to `Cc1ccc(/C=N/Nc2nc(Cl)c(Cl)cc2Cl)s1`, for which the manual score was 1 (active).

As to `CCOc1ccccc1N1CCN(C(=O)c2cc3c(s2)CCC3)CC1`, the manual score is -1 (active).

Turning to `O=C(Nc1ccc(F)cc1)c1cccc2c1C(=O)N(Cc1ccccn1)C2`, the manual score is 0 (inactive).

Take `COC(=O)c1cc2sccc2n1CC(=O)N1CCCc2ccccc21`: the manual score was 0 (inactive).

In the case of `O=c1cc(CN2CCOCC2)nc(C2CC2)[nH]1`, the manual score is 0 (inactive).

As for `O=C(NC(=S)Nc1cc([N+](=O)[O-])ccc1Cl)c1ccccc1`, the manual score was 0 (inactive).

Regarding `CC1CCCC(n2c(=S)[nH]c3ccccc3c2=O)C1C` (stereo not drawn), the manual score was 3 (inactive).

Consider `COc1cccc(-n2c(SCC(=O)NCCC3=CCCCC3)nc3n[nH]c(C)c3c2=N)c1`, for which the manual score was 0 (inactive).
